This is an account of results in PubChem BioAssay (NCATS).

Inconclusive results are not listed. Values without a mark were called inactive. Calls of active or inactive are those of the source. Calls follow the shape of the dose curve; as a rule, active = well fitted cell-killing curve with a large enough effect; inconclusive = small, poorly fitted or top-dose-only effect; inactive = no such curve, though single readings can be large or run the other way.
% is scaled to controls: 0 for no effect and ±100 for the full control effect; potency is read from the fitted curve at half-maximal effect.

The test in a line: qHTS of pediatric cancer cell lines to identify multiple opportunities for drug repurposing: Primary screen for SK-N-SH cells (AID 1347098). Also: nearly all actives have a fitted effect of over 65% in size. The note with it: SK-N-SH viability, CellTiter-Glo luminescence, 48 h; series mostly up to 57 µM; activity change, negative = cytotoxic: at the top concentration. An excerpt:
Drug repurposing or repositioning has been offered as a strategy for drug development in oncology programs. This approach has special potential for childhood cancers and other rare or orphan diseases, where the expected return on new drug development has been a disincentive to pharmaceuticals.
In this project we exploit the poly-pharmacology of drugs to discover new indications via phenotypic screening of a panel of 19 well-characterized cell lines derived from solid tumors seen in children and adolescents. The goal is to identify approved drugs with previously unrecognized anticancer properties that has the potential to reveal new mechanisms and biological processes involved in carcinogenesis or drug resistance. We employed a titration-based paradigm (quantitative high-throughput screening or qHTS), where all compounds were tested at multiple concentrations for their effect on cell viability. Concentration-response curves (CRCs) were derived directly from the primary screen, and both potency and efficacy values were used to identify compounds with robust bioactivity profiles. We screened the NIH Chemical Genomics Center (NCGC) Pharmaceutical Collection (NPC) and Mechanism Interrogation Plate (MIPE) small molecule collections of approved and investigational compounds against these cell lines; and measured metabolically active cells after 48 hours of compound treatment as a proxy for cell viability.
Assay Submitter: Nathalia J. Martinez, National Center for Advancing Translational Sciences, National Institutes of Health, Rockville, MD, USA; email: natalia.martinez@nih.gov
[1] Shen, M et al. Quantitative high-throughput phenotypic screening of pediatric cancer cell lines identifies multiple opportunities for drug repurposing. Oncotarget 2017 Dec 19;9(4):4758-4772. PMID 29435139.
The cells were obtained from University of North Carolina (UNC), Pediatric Preclinical Testing Program (PPT), and Coriell Institute (CI).
qHTS cell viability assay:
Cells were assayed in growth media at a density of 500-1,000 cells/well. Five microliters of cells were dispensed into 1,536-well, white, solid-bottom, TC-treated plates (Greiner Bio One) using a multidrop dispenser and incubated at 37 degrees C, 5% CO2, under a humidified atmosphere for 5 hours. Twenty-three nanoliters of compounds and controls (neutral control DMSO or positive control bortezomib at final concentration of 2.3 µM) were subsequently transferred by Kalypsys pintool. For primary screens, the MIPE collection was tested at 11-point dilutions (final concentrations range from 0.78 nM to 46 µM) and the NPC collection at 8-point dilutions (final concentrations range from 0.59 nM to 46 µM). Compounds tested in follow-up screens were assayed at 11-point dilutions. Cells were incubated for 48 hours, followed by addition of 3 µL of CellTiter-Glo (Promega). After a 15 min incubation at room temperature, samples were analyzed for luminescence intensity using a ViewLux High-throughput CCD imager equipped with clear filters.
(Quantitative high-throughput screening tests each substance at several concentrations.)
In the case of `O=C1CSC(=O)N1C(CCc1ccncc1)COc1ccc(-c2cccc([N+](=O)[O-])c2)cc1` (stereo not given), the Potency is 4.82 µM (active).
Same read-out and setting: next, `COc1cccc2c1C(=O)c1c(O)c3c(c(O)c1C2=O)C[C@@](O)(C(=O)CO)C[C@@H]3O[C@H]1C[C@H](N)[C@@H](O)[C@H](C)O1`: 0.429 µM (active).
On to `NC1=N[C@H]2[C@H](CS[C@H]2CCCCC(=O)O)N1`, for which the “activity change, negative = cytotoxic” value was 25.4% [at 20 µM].
On to `O=C(c1ccc(F)cc1)N1CCC[C@H](c2nc(-c3ccc(F)cc3)no2)C1`, for which the Potency was 13.6 µM (active).
On to `COc1ccc(C[C@@H](C)[C@@H](C)Cc2ccc(OC)c(OC)c2)cc1OC`, for which the “activity change, negative = cytotoxic” value is -23.8%.
Consider `CO[C@@H]1[C@@H](O)[C@H](O)[C@@H](n2c3c(Cl)cccc3c3c4c(c5c6cccc(Cl)c6[nH]c5c32)C(=O)NC4=O)O[C@@H]1CO`, for which the Potency was 1.21 µM (active).
`Nc1nc2c(c(=O)[nH]1)N(C=O)[C@H](CNc1ccc(C(=O)N[C@@H](CCC(=O)O)C(=O)O)cc1)CN2`: the “activity change, negative = cytotoxic” value was 7.91%.
On to `Nc1ccn(C2CO[C@H](CO)O2)c(=O)n1` (stereo not given in full), for which the “activity change, negative = cytotoxic” value is 10.2%.
Take `CC(C=CC(=O)NO)=C[C@@H](C)C(=O)c1ccc(N(C)C)cc1`: the Potency is 2.71 µM (active).
On to `Cc1cc(-c2nnc3n2CCCCC3)c(C)n1-c1ccccc1`, for which the “activity change, negative = cytotoxic” value is 14.5%.
For the compound `Cn1c(Nc2ccc(C(F)(F)F)cc2)nc2cc(Oc3ccnc(-c4ncc(C(F)(F)F)[nH]4)c3)ccc21`, the Potency is 7.64 µM (active).
The same measure, in the same setting: in the case of `N#CNC(=NCCCCCCOc1ccc(Cl)cc1)Nc1ccncc1` it was 0.0607 µM (active); in that of `CON=C(C(=O)N[C@@H]1C(=O)N2C(C(=O)O)=C(CSC(=O)c3ccco3)CS[C@H]12)c1csc(N)n1`, 13.6 µM (active).
Take `CCCCC(=O)O[C@]1(C(=O)CO)[C@@H](C)C[C@H]2[C@@H]3CCC4=CC(=O)C=C[C@]4(C)[C@@]3(F)[C@@H](O)C[C@@]21C`: the “activity change, negative = cytotoxic” value was 18.1%.
Same read-out and setting: in the case of `C=CC1=C(C(=O)O)N2C(=O)[C@@H](NC(=O)C(=NO)c3csc(N)n3)[C@H]2SC1` it was 2.1%.
In the case of `N#CC(=C(N)Sc1ccc(N)cc1)c1ccccc1C(F)(F)F`, the Potency is 4.82 µM (active).
On to `CC(C)NC[C@@H](C(=O)N1CCN(c2ncnc3c2[C@H](C)C[C@H]3O)CC1)c1ccc(Cl)cc1`, for which the Potency is 12.1 µM (active).
For `O=C(C=Cc1ccc(CN(CCO)CCc2c[nH]c3ccccc23)cc1)NO`, the Potency is 0.541 µM (active).
Same read-out and setting: next, `CCc1ccc(C(=O)Nc2cc(CN3CCN(C)CC3)cc(C(F)(F)F)c2)cc1C#Cc1cnc2ccnn2c1`: 24.1 µM (active); `CC(C)C[C@H](NC(=O)CNC(=O)c1cc(Cl)ccc1Cl)B1OC(=O)CC(CC(=O)O)(C(=O)O)O1` (stereo not given in full): 0.215 µM (active); `C=C1C(=O)O[C@H]2[C@@H]1CCC(C)=CCC[C@@]1(C)O[C@@H]21`: 24.1 µM (active).
`O=C(NC1CC1)c1cccc(-c2ccc3c(NC(=O)C4CC4)n[nH]c3c2)c1`: the Potency was 1.71 µM (active).
Take `C[C@@H](Cc1cc2c(c(C(N)=O)c1)N(CCCO)CC2)NCCOc1ccccc1OCC(F)(F)F`: the “activity change, negative = cytotoxic” value is -6.01%.
Take `CCN(CC)CCCCNc1ncc2c(n1)N(C)C(=O)N(c1c(Cl)c(OC)cc(OC)c1Cl)C2`: the Potency was 6.81 µM (active).
On the same count and under the same terms, in the case of `COc1ccc(CCC(=O)c2c(O)cc(O[C@@H]3O[C@H](CO)[C@@H](O)[C@H](O)[C@@H]3O[C@@H]3O[C@@H](C)[C@H](O)[C@@H](O)[C@@H]3O)cc2O)cc1O` it was 13.6 µM (active).
As to `CN(C)CC(=O)N1CCC(c2ccc(NC(=O)c3ncc(C#N)[nH]3)c(C3=CCCCC3)c2)CC1`, the Potency is 1.21 µM (active).
On the same count and under the same terms, in the case of `CCc1c(O)cc(O)c(C(=O)c2ccc(OCCN3CCOCC3)c(OC)c2)c1CC(=O)N(CCOC)CCOC` it was 6.81 µM (active).
`c1ccc2c(Oc3nc(Nc4ccc(N5CCOCC5)cc4)c4ncn(C5CCCCC5)c4n3)cccc2c1`: the “activity change, negative = cytotoxic” value is 18.2%.
For the compound `CS[C@H]1SC[C@@H]2C(=O)N(C)[C@H](C(C)C)C(=O)OC[C@H](NC(=O)c3cnc4ccccc4n3)C(=O)N[C@H](C)C(=O)N(C)[C@@H]1C(=O)N(C)[C@H](C(C)C)C(=O)OC[C@H](NC(=O)c1cnc3ccccc3n1)C(=O)N[C@H](C)C(=O)N2C`, the Potency is 0.0048 µM (active).
On the same count and under the same terms, next, `COc1cc(C(C)C)c(Oc2cnc(NC(CO)CO)nc2N)cc1I`: 1.08 µM (active).
Regarding `CN1[C@H]2CC(OC(=O)[C@@H](CO)c3ccccc3)C[C@H]1[C@H]1O[C@H]12` (stereo not given in full), the “activity change, negative = cytotoxic” value was 19.5% [at 20 µM].
On to `CC(C)Oc1ccc(C(=O)N[C@H](CNC(=O)CN(C)C)Cc2ccc(-c3cn4cccc([C@H](C)O)c4n3)cc2)cc1Cl`, for which the Potency is 15.2 µM (active).
As for `OCCN1C[C@H](O)[C@@H](O)[C@H](O)[C@@H]1CO`, the “activity change, negative = cytotoxic” value was 13.6%.
On to `Cn1cc(CNCC2CCN(c3ncc(C(=O)NO)cn3)CC2)c2ccccc21`, for which the Potency is 0.121 µM (active).
Turning to `Nc1cccc2c1C(=O)N(C1CCC(=O)NC1=O)C2=O` (stereo not given), the “activity change, negative = cytotoxic” value was -8.04%.
Consider `CCCCCCCCc1ccc(CCC(N)(CO)CO)cc1`, for which the Potency is 34.1 µM (active).
Same read-out and setting: in the case of `O=C(O)C[C@H](O)C[C@H](O)C=Cc1c(C2CC2)nc2ccccc2c1-c1ccc(F)cc1` it was 4.82 µM (active).
Still for that read-out and setting: in the case of `O=C1NC(=O)C(=Cc2ccc3nccc(-c4ccncc4)c3c2)S1` it was 1.36 µM (active).
`C[C@@H]1[C@H](C)CC[C@]2(C(=O)O)CC[C@]3(C)C(=CC[C@@H]4[C@@]5(C)C[C@@H](O)[C@H](O)[C@@](C)(CO)[C@H]5CC[C@]43C)[C@@H]12`: the “activity change, negative = cytotoxic” value was 23.8%.
Still for that read-out and setting: next, `O=C(O)C=Cc1ccc(Cn2ccnc2)cc1`: 4.54%.
